# High-throughput results deposited in PubChem BioAssay by National Center for Advancing Translational Sciences (NCATS).
# Compounds with a hit are over-represented: about 17% of the library has one in this group of screens.
# TGFb SMAD3 inh – inhibitors of TGF-b signaling | Potency, µM (top dose mostly 46.1 µM), for inactives: top-dose activity, negative = inhibition, most hits filed as inhibitors | actives 1.2% (n = 410,000) | HepG2 CAGA-GFP TGF-b/SMAD3 reporter, GFP fluorescence, 18 h; TGF-beta stimulated, 500 pg/mL final; also: % is scaled to controls: 0 for no effect and ±100 for the full control effect; nearly all actives have a fitted effect of over 65% in size
#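 Inhibition of TGF-beta-driven CAGA-GFP reporter expression in HEPG2 cells is measured by cellular GFP fluorescence after 18 h stimulation with 500 pg/mL recombinant TGF-beta in 1% FBS medium at 37 degrees C.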
# DT40 TDP1 no CPT – qHTS for Inhibitors of human tyrosyl-DNA phosphodiesterase 1 (TDP1): qHTS in cells in absence of CPT; DT40 Tdp1-/- hTDP1 cells, no CPT, ATP luminescence, 48 h; Potency, µM (top dose mostly 46.2 µM), without a hit: at the highest dose activity change, negative = growth inhibition, usual class: inhibitors; actives 15% (n = 420,000); AID 686978, 2013; also: % is scaled to controls: 0 for no effect and ±100 for the full control effect; nearly all actives have a fitted effect of over 55% in size
#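 No-CPT arm: Tdp1-/-;hTDP1 DT40 cells (400/well) plus compounds, incubated ≥48 hr at 37 °C. Readout CellTiter-Glo luminescence.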
# HT1080-NT tox – kills 2HG-producing HT-1080-NT fibrosarcoma cells. HT-1080-NT fibrosarcoma viability, CellTiter-Glo ATP luminescence, 48 h. Potency, µM (doses to about 46.1 µM), without a hit: at the highest dose activity, negative = less viability, actives largely listed as cytotoxic. actives 1.6% (n = 360,000). AID 686970;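 also: NT is the 2HG producing partner of a matched IDH1 knockdown line; 0% = DMSO-treated cells and -100% = media-only wells without cells; nearly all actives have a fitted effect of over 55% in size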
#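 HT-1080-NT fibrosarcoma cells (2HG-overproducing), 750 cells/well in RPMI with 5% FBS, dosed after 2 h and incubated 48 h at 37C. CellTiter-Glo luminescence normalized to DMSO and no-cell wells; concentration-response curves fitted and classed.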
# HepG2 viability – HepG2 cytotoxicity, counter-screen for TGF-b inhibitors; actives 0.76% (n = 410,000); HepG2 CAGA-GFP viability, ATP luminescence, 18 h; AID 588856; Potency, µM (doses to about 46.1 µM), without a hit: top-dose activity change, negative = cytotoxicity, usual class: cytotoxic
#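 HepG2 CAGA-GFP cells (1000/well, DMEM with 1% FBS) received compound, then TGF-beta at 500 pg/mL final, and were incubated 18 hours at 37 degrees C. Viability was read by CellTiter-Glo luminescence. Media-only wells were set as complete cell-killing and DMSO as no toxicity.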
# HT1080 IDH1KD tx – kills HT-1080 cells with IDH1 knockdown. AID 686971. actives 2% (n = 360,000). Potency, µM (highest dose often 46.1 µM), for the others: at the top dose activity, negative = toxicity, most hits filed as cytotoxic. HT-1080 IDH1 knockdown viability, ATP luminescence, 48 h;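 also: 0% = DMSO wells and -100% = cell-free medium wells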
#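 % activity derives from luminescence (CellTiter-Glo), normalised to DMSO and no-cell wells. HT-1080-IDH1KD cells, 750/well, had 48 h compound exposure at 37 °C.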
# TDP1 cell CPT – DT40-hTDP1 cell growth loss with CPT; Potency, µM (doses to about 46.2 µM), without a hit: top-dose activity change, negative = growth inhibition, actives largely listed as inhibitors; actives 12% (n = 420,000); chicken DT40 Tdp1-/-;hTDP1 cells + 20 nM CPT, ATP luminescence, 48 h; also: % is scaled to controls: 0 for no effect and ±100 for the full control effect; nearly all actives have a fitted effect of over 55% in size
#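 Cell growth measured by CellTiter-Glo luminescence after a minimum 48 h, 37 C compound exposure with 20 nM CPT in Tdp1-knockout DT40 cells stably expressing hTDP1, seeded 400/well; qHTS titration format.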
# * marks the source's active call; other numbers are inactive results; u = inconclusive; x = no result shown; ! = not active in a repeat; [ ] = remark or other dose. Calls follow the shape of the dose curve; as a rule, active = well fitted curve in the direction sought with a large enough effect; inconclusive = small, poorly fitted or top-dose-only effect, or another doubt; inactive = no such curve, though single readings can be large; an effect the other way counts as inactive or inconclusive. Potency is read from the fitted curve at half-maximal effect.
SMILES,TGFb SMAD3 inh,DT40 TDP1 no CPT,HT1080-NT tox,HepG2 viability,HT1080 IDH1KD tx,TDP1 cell CPT
O=C(/C=C/c1cccs1)c1ccc(NC(=O)c2ccccc2F)cc1,0.0%,11.6µM*,-3.8%,-15.3%,11.9%,-23.2%
Clc1cccc(Cc2c(-c3cccc(Br)c3)nc3ccc(Br)cn23)c1,u,u,-21.9%,-6.8%,-20.3%,u
N#CCCN1CCN(C(=S)c2ccc(-c3ccc(Cl)c(Cl)c3)o2)CC1,-8.6%,u,u,-6.8%,u,25.9µM*
CC[C@]1(C(=O)OC)[C@H]2C(=O)N(Cc3ccccc3)C(=O)[C@H]2[C@H]2CN(C)C(=NCc3ccccc3)N21,1.4%,-9.0%,9.3%,-43.8%,9.2%,-7.1%
CCCOc1ccc(NC(=O)CC2C(=O)N(c3ccccc3)C(=O)N2Cc2ccc(F)cc2)cc1 (stereo not drawn),10µM*,20.6µM*,x,-69.2%,x,16.4µM*
Nc1nnnn1-c1ccccc1,x,-0.9%,x,x,x,-18.9%
CCOc1ccc(NC(=O)N(CCN2CCOCC2)Cc2ccc3c(c2)CCCN3CC)cc1,u,-4.5%,2.0%,-23.2%,0.0%,u
O=[N+]([O-])c1ccc(O)c(-c2cc(C(F)(F)F)nc(-c3ccccc3)n2)c1,u,0.651µM*,2.31µM*,-42.3%,-2.6%,0.581µM*
C[C@H](CO)N1C[C@H](C)[C@@H](CN(C)S(=O)(=O)c2ccc(F)cc2)Oc2ccc(NS(=O)(=O)c3ccc(F)cc3)cc2C1=O,u,-25.5%,9.2%,-72.0%,0.4%,-10.8%
COC(=O)c1c(-c2c(Cl)cccc2Cl)noc1NC(=O)NN1CCCCC1,-1.6%,16.4µM*,u,30.3%,u,u
Cc1ccc(SC[C@H](Cc2ccccc2)N2CC[C@@H](C)CCC2=O)cc1,u,12.6µM*,-20.4%,9.8%,-15.0%,11.2µM*
O=C(CCc1nc2ccccc2c(=O)[nH]1)N1CCN(C/C=C/c2ccccc2)CC1,1.4%,6.51µM*,-1.6%,-39.4%,-18.0%,7.31µM*
CN1CCC(=O)N(C(CSc2ccc(Br)cc2)Cc2ccccc2)CC1 (stereo not drawn),-2.5%,x,x,-14.1%,x,x
COc1cnc(-c2cccc(C(F)(F)F)c2)c(NC(=O)c2cc3ccccc3s2)n1,u,10.3µM*,-2.1%,-61.3%,21.1%,18.4µM*
COCCNC(=O)c1ccc(CS(=O)(=O)c2ccc(OC)cc2)o1,-0.4%,-10.7%,0.7%,3.7%,1.5%,-13.4%
CCN(Cc1ccccc1)C(=O)c1nc(-c2cccc(F)c2)n2c1CCCCC2,u,u,x,-10.9%,x,u
CCCOc1cccc(C(=O)Nc2ccc(-c3nc4ccccc4s3)c(Cl)c2)c1,-27.0%,u,x,-13.4%,x,u
CC(C)Nc1nc(Cl)nc(N(C#N)CN2C(=O)c3ccccc3C2=O)n1,-0.2%,-25.5%,u,-10.5%,18.4µM*,3.1%
c1ccc(-c2ccccc2OCCCCN2CCCCCC2)cc1,-51.4%,u,-2.3%,-44.8%,-8.0%,18.4µM*
O=C(Cc1cccs1)N[C@@H]1C(=O)N2C(C(=O)[O-])=C(C[n+]3ccccc3)CS[C@H]12,x,-13.6%,x,x,x,-3.0%
Cc1c(C(=O)Nc2ccc3c(c2)OCCO3)sc2ncnc(N3CCCCC3C)c12 (stereo not drawn),u,14.6µM*,-3.1%,9.0%,-27.8%,u
Cc1ccc(-c2cc(C(=O)Nc3c(C(=O)c4ccc(C)c(F)c4)oc4ccccc34)no2)cc1,-2.2%,-8.1%,x,5.1%,x,-15.8%
CCOC(=O)c1c(NC(C)=O)c2c3c(sc2n1Cc1ccc(Cl)cc1)CCCC3,x,14.6µM*,x,-1.8%,x,u
COCc1ccc(C(=O)NC2CCCc3c2cnn3-c2ccc(C)c(C)c2)o1 (stereo not drawn),-29.7%,u,u,-4.5%,1.1%,18.4µM*
COc1cc(OC)cc(-c2c(-c3cccs3)c3cc(-c4ccc5c(c4)OCO5)ccc3n2C)c1,-20.0%,u,21.4%,1.3%,28.9%,u
SMILES,TGFb SMAD3 inh,DT40 TDP1 no CPT,HT1080-NT tox,HepG2 viability,HT1080 IDH1KD tx,TDP1 cell CPT
COc1cc(/C=C(\C#N)c2nc3ccc(C)cc3[nH]2)ccc1OC(C)C,68.8%,-12.3%,x,-35.0%,x,u
COc1ccc(C(=O)CN2CCN(c3cc(C)nc4ccccc34)CC2)cc1,u,29.1µM*,-2.6%,26.3%,-1.0%,25.9µM*
O=c1cc(-c2ccccc2)c2ccc3c(c2o1)CN(Cc1cccc(Cl)c1)CO3,u,u,x,-75.5%,x,u
CCc1nc2c(OCc3cc(Cl)cc(Cl)c3)cccn2c1N(C)C(=O)CC(C)C,u,u,u,-52.5%,u,25.9µM*
O=c1cc(-c2ccc(O)cc2)oc2c1ccc1ccccc12,1.4%,-18.1%,1.4%,-5.5%,0.1%,-22.8%
O=C(C[C@@H]1C/C=C/CCCC(=O)O[C@H](c2ccccc2)CNC1=O)N[C@H](CO)Cc1ccccc1,6.8%,u,2.0%,0.4%,1.0%,u
CN(C)CCCn1cc(C2=C(c3c[nH]c4ccccc34)C(=O)NC2=O)c2ccccc21,x,23.7µM*,x,x,x,-121.7%
O=[N+]([O-])c1ccc(/C=N/Nc2nc(N3CCCCC3)nc(N3CCCCC3)n2)cc1,-3.2%,16.4µM*,7.8%,-1.4%,10.2%,u
CCN(CC)CCCNC(=O)C1c2ccccc2Oc2ccccc21,23.1%,-14.0%,5.0%,-3.2%,9.3%,7.9%
O=C(CN1CCCc2ccccc21)N/N=C/c1ccc(O)cc1O,-11.2%,16.4µM*,u,-5.7%,u,u
COc1ccccc1C(=O)N1CCCC(C)(C(=O)NS(=O)(=O)C2CC2)C1 (stereo not drawn),23.7%,1.64µM*,9.3%,-9.8%,21.7%,u
OC(c1ccc(F)c(F)c1)c1nc(-c2cccc(C(F)(F)F)c2)cs1 (stereo not drawn),u,u,u,20µM*,u,16.4µM*
Cc1cc(C)cc(NC(=O)CCC(=O)N2CCSc3ccccc32)c1,11.2µM*!,18.4µM*,-1.2%,-0.6%,0.3%,u
CC(=O)Nc1ccc(Nc2ccc3c4c(cc(=O)n3C)-c3ccccc3C(=O)c24)cc1,11.0%,6.51µM*,0.9%,-4.4%,-1.8%,-24.8%
Cc1ccc(OCC(=O)Nc2ccc(C)c(S(=O)(=O)N3CCCCCC3)c2)c([N+](=O)[O-])n1,1.5%,u,-2.0%,2.6%,-7.0%,u
